Assay results: the supplement of paper PMC8728848
The sample as a whole holds a higher share of the strongest signals than the screen did.

Tests used:
Experiment in all cases: glycan array binding signal (z-score within array); higher = stronger binding
Details in all cases: glycan notation: IUPAC condensed, linker removed
[1] = target: GlcNAc(a1-4)Gal(b1-4)GlcNAc(b1-3)Gal(b1-4)[Fuc(a1-3)]GlcNAc(b1-3)Gal(b1-4)[Fuc(a1-3)]GlcNAc
In short: (§1)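 Glycan array data came from 3228 arrays in the Consortium for Functional Glycomics database, and only arrays with an available protein sequence were kept. Glycan names were put into IUPAC-condensed notation, and columns mapping to the same glycan were averaged. The binding signal is a within-array Z-score, averaged across arrays of one protein sequence run at different concentrations or buffers and across linkers. A negative Z-score can be read as non-binding.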

[2] = target: GlcNAc(b1-3)Gal(b1-3)GalNAc
In short: as §1

GlcNAc(b1-3)Gal(b1-4)Glc = target: GlcNAc(b1-3)Gal(b1-4)Glc
In short: as §1

[3] = target: GlcNAc(b1-3)Gal(b1-4)GlcNAc(b1-6)[Gal(b1-3)]GalNAc
In short: as §1

Kdn(a2-3)Gal(b1-3)GalNAc = target: Kdn(a2-3)Gal(b1-3)GalNAc
In short: as §1

[4] = target: Man(a1-2)Man(a1-2)Man(a1-3)Man
In short: as §1

[5] = target: Man(a1-2)Man(a1-3)[Man(a1-2)Man(a1-6)]Man(a1-6)[Man(a1-2)Man(a1-2)Man(a1-3)]Man
In short: as §1

Man(a1-3)[Man(a1-6)]Man = target: Man(a1-3)[Man(a1-6)]Man
In short: as §1

[6] = target: Man(a1-3)[Man(a1-6)]Man(a1-6)[Man(a1-2)Man(a1-3)]Man(b1-4)GlcNAc(b1-4)GlcNAc
In short: as §1

Man(a1-6)Man = target: Man(a1-6)Man
In short: as §1

[7] = target: Neu5Ac(a2-3)Gal(b1-3)GalNAc(b1-3)Gal(a1-4)Gal(b1-4)Glc
In short: as §1

[8] = target: Neu5Ac(a2-3)Gal(b1-4)GlcNAc(b1-2)Man
In short: as §1

[9] = target: Neu5Ac(a2-3)Gal(b1-4)GlcNAc(b1-3)Gal
In short: as §1

[10] = target: Neu5Ac(a2-3)Gal(b1-4)GlcNAc(b1-3)Gal(b1-4)GlcNAc(b1-3)Gal(b1-4)GlcNAc
In short: as §1

[11] = target: Neu5Ac(a2-3)Gal(b1-4)GlcNAc(b1-3)Gal(b1-4)[Fuc(a1-3)]GlcNAc
In short: as §1

[12] = target: Neu5Ac(a2-3)Gal(b1-4)GlcNAc(b1-6)[Neu5Ac(a2-3)Gal(b1-3)]GalNAc
In short: as §1

[13] = target: Neu5Ac(a2-6)Gal(b1-3)GlcNAc(b1-3)[Gal(b1-4)GlcNAc(b1-6)]Gal(b1-4)Glc
In short: as §1

Neu5Ac(a2-6)Gal(b1-4)Glc = target: Neu5Ac(a2-6)Gal(b1-4)Glc
In short: as §1

[14] = target: Neu5Ac(a2-6)Gal(b1-4)GlcNAc(b1-2)Man(a1-3)[Gal(b1-4)GlcNAc(b1-2)Man(a1-6)]Man(b1-4)GlcNAc(b1-4)GlcNAc
In short: as §1

[15] = target: Neu5Ac(a2-6)Gal(b1-4)GlcNAc(b1-2)Man(a1-3)[Man(a1-6)]Man(b1-4)GlcNAc(b1-4)GlcNAc
In short: as §1

[16] = target: Neu5Ac(a2-6)Gal(b1-4)GlcNAc(b1-3)Gal(b1-4)GlcNAc(b1-3)GalNAc
In short: as §1

[17] = target: Neu5Ac(a2-6)Gal(b1-4)GlcNAc(b1-6)GalNAc
In short: as §1

[18] = target: Neu5Ac(a2-8)Neu5Ac(a2-8)Neu5Ac(a2-3)[Gal(b1-3)GalNAc(b1-4)]Gal(b1-4)Glc
In short: as §1

[19] = target: Neu5Ac(a2-8)Neu5Gc(a2-3)Gal(b1-4)GlcNAc
In short: as §1

[20] = target: Neu5Gc(a2-6)Gal(b1-4)GlcNAc
In short: as §1

B1: LngA (Escherichia coli) (protein)
chain: MLSVYNRTQKFKAEARKKIAKYHELRKQRGMSLLEVIIVLGIIGTIAAGVVILAQRAFDSRAVTDLVTNTNTVRVRMKDAYQRDGKYPDFVDPLSLTANTIKTDTSGIPAAQLVQLGKITPDEVRNNISGDFIAIGGALTSNGAQVKKGFAIELNGLSQEQCRSILGQVGNNWEYVAIGTSASGSYAMTATGVDMSVAASTTVLRSLGNNGQTTLTADKILSTCTAQVNSITLGSR
glycan array binding signal (z-score) [1]: 0.38
glycan array binding signal (z-score) [2]: 0.147
glycan array binding signal (z-score) (GlcNAc(b1-3)Gal(b1-4)Glc): -0.256
glycan array binding signal (z-score) [3]: -0.006
glycan array binding signal (z-score) (Kdn(a2-3)Gal(b1-3)GalNAc): -0.202
glycan array binding signal (z-score) [4]: -0.556
glycan array binding signal (z-score) [5]: -0.506
glycan array binding signal (z-score) (Man(a1-3)[Man(a1-6)]Man): -0.411
glycan array binding signal (z-score) [6]: -0.239
glycan array binding signal (z-score) (Man(a1-6)Man): 3.82
glycan array binding signal (z-score) [7]: -0.375
glycan array binding signal (z-score) [8]: 3.6
glycan array binding signal (z-score) [9]: -0.531
glycan array binding signal (z-score) [10]: -0.508
glycan array binding signal (z-score) [11]: 2.73
glycan array binding signal (z-score) [12]: -0.439
glycan array binding signal (z-score) [13]: -0.533
glycan array binding signal (z-score) (Neu5Ac(a2-6)Gal(b1-4)Glc): -0.2
glycan array binding signal (z-score) [14]: -0.321
glycan array binding signal (z-score) [15]: -0.28
glycan array binding signal (z-score) [16]: -0.361
glycan array binding signal (z-score) [17]: 2.77
glycan array binding signal (z-score) [18]: -0.06
glycan array binding signal (z-score) [19]: -0.319
glycan array binding signal (z-score) [20]: -0.433
